In PubChem BioAssay (EPA / NIEHS):
Inconclusive results are not listed. Active and inactive are the calls of the source. The calls were made as follows: active = hit-call score of the fitted dose curve at least 0.9, where 1 is the maximum; inconclusive = response in the unintended direction; inactive = score below 0.9.

Columns and labels:
[1] = biological target: human Peroxisome Proliferator-activated Receptor alpha (PPARa), PPARA (gene 5465) (UniProt Q07869); assay: ATG_PPARa_TRANS: Attagene TRANS-FACTORIAL HepG2 Assay for human Peroxisome Proliferator-activated Receptor alpha (PPARa) (AID 2283001);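 as to AC50: potency for gain of reporter signal over DMSO so agonist or activator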
Procedure, shortened: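 Read-out is fluorescence of reporter cDNA fragments resolved by capillary electrophoresis after RT-PCR. Human HepG2 liver cells carried transfected PPARa-Gal4 chimera and GAL4-UAS reporter units, treated 24 h; activity scored as increase over DMSO.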

[2] = biological target: human Peroxisome Proliferator-activated Receptor delta (PPARd), PPARD (gene 5467) (UniProt Q03181); assay: ATG_PPARd_TRANS: Attagene TRANS-FACTORIAL HepG2 Assay for human Peroxisome Proliferator-activated Receptor delta (PPARd) (AID 2283002)
Procedure, shortened: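 Cell-based TRANS reporter: HepG2, transient MRTU transfection, 24 h exposure. Readout = reporter mRNA (RT-PCR/CE, 6-FAM). Gain-of-signal fit vs DMSO control.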

[3] = biological target: Peroxisome proliferator-activated receptor gamma (Homo sapiens) (UniProt P37231); assay: ATG_PPARg_TRANS: Attagene TRANS-FACTORIAL HepG2 Assay for human Peroxisome Proliferator-activated Receptor-gamma (PPARg) (AID 2283007)
Procedure, shortened: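 Chimeric NR-Gal4 transactivation is measured in transiently transfected HepG2 cells by reporter mRNA induction at 24 h. Detection uses RT-PCR with fluorescent labelling and capillary electrophoresis; DMSO defines baseline.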

[4] = biological target: Nuclear receptor subfamily 1 group I member 2 (Homo sapiens) (UniProt O75469); assay: ATG_PXR_TRANS: Attagene TRANS-FACTORIAL HepG2 Assay for human Pregnane X Receptor (PXR) (AID 2283008)
Procedure, shortened: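 HepG2 cells transiently transfected with GAL4-UAS reporter units and PXR-Gal4 chimera, exposed 24 h. Reporter mRNA quantified by RT-PCR, fluorescent labelling, HpaI digestion and capillary electrophoresis; gain of signal vs DMSO.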

[5] = biological target: Retinoic acid receptor RXR-alpha (Homo sapiens) (UniProt P19793); assay: ATG_RXRa_TRANS: Attagene TRANS-FACTORIAL HepG2 Assay for human Retinoid X Receptor alpha (RXRa) (AID 2283012)
Procedure, shortened: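 Transient transfection of human HepG2 with multiple GAL4-UAS reporter constructs; 24 h compound exposure; total RNA isolated, reverse-transcribed, PCR-amplified, 6-FAM labelled, HpaI-cut, resolved by capillary electrophoresis. Positive-direction fit versus DMSO.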

[6] = biological target: human Retinoid X Receptor beta (RXRb), RXRB (gene 6257) (UniProt P28702); assay: ATG_RXRb_TRANS: Attagene TRANS-FACTORIAL HepG2 Assay for human Retinoid X Receptor beta (RXRb) (AID 2283013)
Procedure, shortened: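 Transfect HepG2 with GAL4-UAS multi-reporter constructs (chimeric NR-Gal4, TRANS format); dose compound 24 h; isolate RNA, RT-PCR, FAM primer extension, HpaI digest; quantify by capillary electrophoresis; positive direction vs DMSO.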

[7] = biological target: human Thyroid Receptor alpha (THRa1), THRA (gene 7067) (UniProt P10827); assay: ATG_THRa1_TRANS: Attagene TRANS-FACTORIAL HepG2 Assay for human Thyroid Receptor alpha (THRa1) (AID 2283014)
Procedure, shortened: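 Reporter transcript induction, read by capillary electrophoresis of 6-FAM-labelled RT-PCR products, reflects activity of a transfected THRa1-Gal4 fusion in HepG2 liver cells. Cells were dosed for 24 h; activity was fitted in the positive direction against DMSO.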

[8] = biological target: human Retinoic Acid Receptor beta (RARb), RARB (gene 5915) (UniProt P10826); assay: ATG_RARb_TRANS: Attagene TRANS-FACTORIAL HepG2 Assay for human Retinoic Acid Receptor beta (AID 2283004)
Procedure, shortened: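 Transient transfection of HepG2 with multiple reporter units → chemical dosing, 24 h → total RNA isolation → RT with oligo(dT) → reporter-specific PCR, 6-FAM primer extension, HpaI digest → capillary electrophoresis. Positive direction vs DMSO control.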

[9] = biological target: Retinoic acid receptor alpha (Homo sapiens) (UniProt P10276); assay: ATG_RARa_TRANS: Attagene TRANS-FACTORIAL HepG2 Assay for human Retinoic Acid Receptor alpha (RARa) (AID 2283005)
Procedure, shortened: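 Reporter transcripts, measured by RT-PCR with fluorescent labeling and capillary electrophoresis after 24 h dosing, reflect activity of an exogenous human RARa–GAL4 fusion in transiently transfected HepG2. Fitted for increase relative to DMSO.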

[10] = biological target: human Retinoic Acid Receptor gamma (RARg), RARG (gene 5916) (UniProt P13631); assay: ATG_RARg_TRANS: Attagene TRANS-FACTORIAL HepG2 Assay for human Retinoic Acid Receptor gamma (RARg) (AID 2283009)
Procedure, shortened: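 Transient transfection of HepG2 with multi-reporter constructs, then 24 h chemical treatment. Total RNA isolated, reverse-transcribed, PCR-amplified, fluorescently labelled and resolved by capillary electrophoresis; activity scored as mRNA induction versus DMSO.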

[11] = biological target: human RAR-related Orphan Receptor beta (RORb), RORB (gene 6096) (UniProt Q92753); assay: ATG_RORb_TRANS: Attagene TRANS-FACTORIAL HepG2 Assay for human RAR-related Orphan Receptor beta (RORb) (AID 2283010)
Procedure, shortened: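 Readout is reporter-gene mRNA induction, detected as fluorescence after RT-PCR and capillary electrophoresis, fitted for gain of signal against DMSO controls. Transiently transfected HepG2 liver cells carrying GAL4-UAS reporter constructs were treated for 24 hours.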

[12] = biological target: human RAR-related Orphan Receptor gamma (RORg), RORC (gene 6097) (UniProt P51449); assay: ATG_RORg_TRANS: Attagene TRANS-FACTORIAL HepG2 Assay for human RAR-related Orphan Receptor gamma (RORg) (AID 2283011)
Procedure, shortened: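 First, HepG2 liver cells were transfected with GAL4-UAS-driven reporter constructs and the RORg-Gal4 fusion. Next, they were treated with chemical for 24 h. Finally, reporter mRNA was quantified by RT-PCR and capillary electrophoresis, with upward activity fitted against DMSO.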

Measured: AC50

Sequence of Retinoic acid receptor alpha (Homo sapiens) (P10276 whole entry, looked up, the tested form may be a part): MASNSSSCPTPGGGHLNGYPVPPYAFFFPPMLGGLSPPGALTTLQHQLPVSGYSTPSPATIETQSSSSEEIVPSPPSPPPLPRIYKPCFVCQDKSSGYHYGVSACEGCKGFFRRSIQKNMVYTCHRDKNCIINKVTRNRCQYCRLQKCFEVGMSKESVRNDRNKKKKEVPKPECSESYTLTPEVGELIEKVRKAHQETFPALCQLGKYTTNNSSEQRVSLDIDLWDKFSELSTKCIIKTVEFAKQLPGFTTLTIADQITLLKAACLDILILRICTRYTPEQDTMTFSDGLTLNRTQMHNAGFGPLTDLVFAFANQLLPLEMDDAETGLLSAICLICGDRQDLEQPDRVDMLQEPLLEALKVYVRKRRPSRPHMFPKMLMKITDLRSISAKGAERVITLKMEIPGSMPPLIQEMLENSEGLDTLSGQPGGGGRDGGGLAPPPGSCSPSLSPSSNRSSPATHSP
Sequence of human Thyroid Receptor alpha (THRa1), THRA (gene 7067) (P10827 whole entry, looked up, the tested form may be a part): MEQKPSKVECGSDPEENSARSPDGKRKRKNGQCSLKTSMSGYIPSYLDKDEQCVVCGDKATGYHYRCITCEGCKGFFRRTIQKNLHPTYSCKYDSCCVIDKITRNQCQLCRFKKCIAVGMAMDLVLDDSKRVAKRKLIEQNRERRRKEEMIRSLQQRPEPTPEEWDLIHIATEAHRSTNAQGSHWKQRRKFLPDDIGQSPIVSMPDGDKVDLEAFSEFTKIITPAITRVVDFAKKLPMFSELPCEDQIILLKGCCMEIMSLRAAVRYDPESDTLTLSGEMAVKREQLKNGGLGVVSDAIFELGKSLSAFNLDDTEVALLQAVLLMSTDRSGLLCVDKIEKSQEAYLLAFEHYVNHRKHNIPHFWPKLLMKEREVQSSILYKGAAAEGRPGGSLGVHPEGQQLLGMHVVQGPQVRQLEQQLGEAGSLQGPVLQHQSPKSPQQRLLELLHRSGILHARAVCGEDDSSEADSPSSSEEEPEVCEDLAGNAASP
Sequence of human Retinoid X Receptor beta (RXRb), RXRB (gene 6257) (P28702 whole entry, looked up, the tested form may be a part): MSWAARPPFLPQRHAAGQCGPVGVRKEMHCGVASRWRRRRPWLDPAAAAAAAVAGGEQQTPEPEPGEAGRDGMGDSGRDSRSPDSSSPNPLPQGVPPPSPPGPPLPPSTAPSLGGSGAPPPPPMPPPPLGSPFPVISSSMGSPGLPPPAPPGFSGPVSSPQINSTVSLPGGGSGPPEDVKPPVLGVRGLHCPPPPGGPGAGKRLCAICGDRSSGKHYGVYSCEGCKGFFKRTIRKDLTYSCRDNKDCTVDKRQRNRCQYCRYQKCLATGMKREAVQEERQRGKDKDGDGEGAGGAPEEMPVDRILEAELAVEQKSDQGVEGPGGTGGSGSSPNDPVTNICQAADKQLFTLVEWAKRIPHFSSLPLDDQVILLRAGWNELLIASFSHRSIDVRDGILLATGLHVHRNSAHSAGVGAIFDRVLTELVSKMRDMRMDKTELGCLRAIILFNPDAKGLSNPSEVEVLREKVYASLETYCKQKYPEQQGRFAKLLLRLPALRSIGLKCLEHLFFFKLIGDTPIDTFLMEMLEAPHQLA
Sequence of Peroxisome proliferator-activated receptor gamma (Homo sapiens) (P37231 whole entry, looked up, the tested form may be a part): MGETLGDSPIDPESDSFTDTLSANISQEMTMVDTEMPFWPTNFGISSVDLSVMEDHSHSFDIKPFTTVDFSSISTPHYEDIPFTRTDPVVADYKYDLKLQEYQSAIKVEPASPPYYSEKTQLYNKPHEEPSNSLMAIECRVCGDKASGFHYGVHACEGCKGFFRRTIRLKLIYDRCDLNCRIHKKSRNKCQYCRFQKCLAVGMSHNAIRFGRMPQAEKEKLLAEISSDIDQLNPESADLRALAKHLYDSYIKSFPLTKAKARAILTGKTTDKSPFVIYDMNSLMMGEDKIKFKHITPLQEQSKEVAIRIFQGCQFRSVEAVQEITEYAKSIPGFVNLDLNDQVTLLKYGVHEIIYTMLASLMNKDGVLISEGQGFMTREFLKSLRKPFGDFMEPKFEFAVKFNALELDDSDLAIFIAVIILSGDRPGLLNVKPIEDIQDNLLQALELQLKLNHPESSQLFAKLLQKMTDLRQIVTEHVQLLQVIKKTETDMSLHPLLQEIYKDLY
Sequence of human Retinoic Acid Receptor gamma (RARg), RARG (gene 5916) (P13631 whole entry, looked up): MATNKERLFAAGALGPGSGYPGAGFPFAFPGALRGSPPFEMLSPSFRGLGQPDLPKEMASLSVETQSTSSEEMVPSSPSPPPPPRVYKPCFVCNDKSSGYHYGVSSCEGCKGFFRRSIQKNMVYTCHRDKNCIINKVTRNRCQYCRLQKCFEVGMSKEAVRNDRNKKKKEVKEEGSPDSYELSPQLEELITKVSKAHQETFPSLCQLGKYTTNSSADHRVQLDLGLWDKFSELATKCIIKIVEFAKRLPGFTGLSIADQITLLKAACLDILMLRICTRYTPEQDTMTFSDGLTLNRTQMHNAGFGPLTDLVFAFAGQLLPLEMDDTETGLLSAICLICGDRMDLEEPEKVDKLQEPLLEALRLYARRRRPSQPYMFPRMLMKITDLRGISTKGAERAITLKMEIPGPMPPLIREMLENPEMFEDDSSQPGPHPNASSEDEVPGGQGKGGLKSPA
Sequence of human RAR-related Orphan Receptor gamma (RORg), RORC (gene 6097) (P51449 whole entry, looked up, the tested form may be a part): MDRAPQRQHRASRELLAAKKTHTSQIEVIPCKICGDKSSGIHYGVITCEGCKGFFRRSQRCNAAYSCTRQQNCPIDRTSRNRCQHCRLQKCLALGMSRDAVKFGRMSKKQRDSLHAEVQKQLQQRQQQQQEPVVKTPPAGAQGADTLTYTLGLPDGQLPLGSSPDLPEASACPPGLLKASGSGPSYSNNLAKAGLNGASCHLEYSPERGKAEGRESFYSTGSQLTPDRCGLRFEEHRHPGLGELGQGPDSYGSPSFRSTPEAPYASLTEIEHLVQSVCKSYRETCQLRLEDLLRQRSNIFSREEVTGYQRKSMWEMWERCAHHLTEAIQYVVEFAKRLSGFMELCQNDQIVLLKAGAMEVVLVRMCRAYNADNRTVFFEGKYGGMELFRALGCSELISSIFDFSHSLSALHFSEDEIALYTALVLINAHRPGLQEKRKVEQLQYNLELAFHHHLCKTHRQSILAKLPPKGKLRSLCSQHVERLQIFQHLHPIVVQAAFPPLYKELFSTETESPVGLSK
Sequence of human Peroxisome Proliferator-activated Receptor alpha (PPARa), PPARA (gene 5465) (Q07869 whole entry, looked up, the tested form may be a part): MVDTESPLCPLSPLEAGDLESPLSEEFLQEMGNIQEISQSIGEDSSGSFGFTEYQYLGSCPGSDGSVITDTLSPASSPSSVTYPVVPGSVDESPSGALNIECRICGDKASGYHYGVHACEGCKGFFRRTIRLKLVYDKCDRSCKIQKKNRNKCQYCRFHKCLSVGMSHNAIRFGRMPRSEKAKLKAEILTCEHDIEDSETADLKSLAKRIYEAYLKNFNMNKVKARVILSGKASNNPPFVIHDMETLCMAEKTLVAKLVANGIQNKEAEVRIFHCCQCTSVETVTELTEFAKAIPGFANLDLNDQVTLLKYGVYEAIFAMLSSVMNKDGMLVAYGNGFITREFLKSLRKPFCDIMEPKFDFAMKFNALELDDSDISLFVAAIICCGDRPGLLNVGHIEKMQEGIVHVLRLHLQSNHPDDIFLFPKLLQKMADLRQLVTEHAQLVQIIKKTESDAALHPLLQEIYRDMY
Sequence of human RAR-related Orphan Receptor beta (RORb), RORB (gene 6096) (Q92753 whole entry, looked up, the tested form may be a part): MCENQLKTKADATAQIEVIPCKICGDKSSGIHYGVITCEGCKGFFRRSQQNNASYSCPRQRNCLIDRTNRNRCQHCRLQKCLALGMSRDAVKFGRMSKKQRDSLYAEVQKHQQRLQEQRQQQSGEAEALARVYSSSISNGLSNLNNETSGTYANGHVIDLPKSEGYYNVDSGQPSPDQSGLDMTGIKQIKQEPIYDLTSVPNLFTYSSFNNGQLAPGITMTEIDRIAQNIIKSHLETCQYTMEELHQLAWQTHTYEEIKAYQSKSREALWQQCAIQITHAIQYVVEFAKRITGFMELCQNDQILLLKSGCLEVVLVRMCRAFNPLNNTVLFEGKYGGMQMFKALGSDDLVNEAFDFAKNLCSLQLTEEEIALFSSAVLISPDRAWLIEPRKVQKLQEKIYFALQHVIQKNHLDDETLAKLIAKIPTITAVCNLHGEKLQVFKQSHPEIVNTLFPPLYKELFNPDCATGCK
Sequence of Nuclear receptor subfamily 1 group I member 2 (Homo sapiens) (O75469 whole entry, looked up, the tested form may be a part): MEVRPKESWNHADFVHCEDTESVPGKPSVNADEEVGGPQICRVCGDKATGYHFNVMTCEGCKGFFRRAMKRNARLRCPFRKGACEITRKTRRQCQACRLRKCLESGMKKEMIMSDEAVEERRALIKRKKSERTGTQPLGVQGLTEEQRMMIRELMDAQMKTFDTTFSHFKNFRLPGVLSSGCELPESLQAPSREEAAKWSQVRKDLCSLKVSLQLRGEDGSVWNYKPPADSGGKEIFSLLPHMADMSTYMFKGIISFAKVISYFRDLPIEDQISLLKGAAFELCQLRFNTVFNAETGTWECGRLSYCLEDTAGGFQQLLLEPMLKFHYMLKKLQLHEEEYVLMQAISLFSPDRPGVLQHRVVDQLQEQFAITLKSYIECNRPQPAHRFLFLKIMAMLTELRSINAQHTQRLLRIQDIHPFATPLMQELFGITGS
Sequence of Retinoic acid receptor RXR-alpha (Homo sapiens) (P19793 whole entry, looked up, the tested form may be a part): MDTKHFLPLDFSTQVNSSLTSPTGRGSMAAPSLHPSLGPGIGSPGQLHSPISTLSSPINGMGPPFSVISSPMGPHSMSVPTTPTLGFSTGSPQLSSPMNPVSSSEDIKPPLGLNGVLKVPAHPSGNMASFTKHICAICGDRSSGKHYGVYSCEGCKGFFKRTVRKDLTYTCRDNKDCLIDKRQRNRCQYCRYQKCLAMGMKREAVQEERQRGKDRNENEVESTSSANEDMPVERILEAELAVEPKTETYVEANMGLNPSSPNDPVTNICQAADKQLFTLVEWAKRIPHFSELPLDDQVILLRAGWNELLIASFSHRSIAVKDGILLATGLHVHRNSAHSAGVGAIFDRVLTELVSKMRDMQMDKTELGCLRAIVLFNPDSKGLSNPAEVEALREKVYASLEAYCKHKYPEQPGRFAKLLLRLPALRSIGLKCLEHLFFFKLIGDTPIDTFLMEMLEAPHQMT

CC(CC=O)CC(C)(C)C (stereo not drawn)
inactive: [1] | [2] | [3] | [5] | [6] | [7]
active: [4] 7.15 µM

COc1ccc(-c2coc3cc(O)cc(O)c3c2=O)cc1
inactive: [8] | [9] | [10] | [5]
active: [1] 7.31 µM | [3] 27.1 µM | [4] 26.6 µM

Nc1ccc(O)c([N+](=O)[O-])c1
inactive: [1] | [2] | [3] | [4] | [11] | [5] | [6]

CC(=O)OCCc1ccccc1
inactive: [1] | [2] | [5] | [6] | [7]

O=C(O)c1cc(O)c2ccccc2c1O
active: [3] 9.25 µM | [4] 2.31 µM
not listed: [8] | [9] | [12]
inactive: all other assays above

CCOC(=O)c1ccc(C)cc1
inactive: [1] | [2] | [3] | [10] | [5] | [6]

CCCSSCCC
inactive: [1] | [2] | [9] | [10] | [11] | [12] | [5]

NC(=O)Nc1ccccc1
inactive: [1] | [8]

CC1=CC(C)C(C=O)CC1 (stereo not drawn)
not listed: [2] | [4] | [7] | [12]
inactive: all other assays above

CCCCOC(=O)CCC(C)=O
inactive: [1] | [2] | [3] | [4] | [5] | [6]

CC(C)COC(=O)CC(C(=O)OCC(C)C)S(=O)(=O)O (stereo not drawn)
active: [3] 66.8 µM | [4] 36.2 µM
inactive: [1] | [2] | [9] | [6]

CC(C)c1ccc2ncccc2c1
active: [4] 21.4 µM
inactive: [1] | [8] | [9] | [10] | [5] | [6]

O=S(=O)(O)c1ccc(Nc2nc(Nc3ccc(C=Cc4ccc(Nc5nc(Nc6ccc(S(=O)(=O)O)cc6)nc(N(CCO)CCO)n5)cc4S(=O)(=O)O)c(S(=O)(=O)O)c3)nc(N(CCO)CCO)n2)cc1
inactive: [1] | [2] | [9] | [3] | [12] | [5] | [6]

C=C(C)C(=O)OCC(O)COc1ccc(C(C)(C)c2ccc(OCC(O)COC(=O)C(=C)C)cc2)cc1 (stereo not drawn)
active: [3] 7.32 µM | [4] 6.93 µM
inactive: [1] | [2] | [10] | [11] | [5]

CCOC(=O)c1ccccc1C
inactive: [1] | [8] | [9] | [4] | [7]

O=C(O)CC(C(=O)O)S(=O)(=O)O (stereo not drawn)
inactive: [1] | [2] | [12] | [5]

CCCCCCCOC(=O)c1ccc(O)cc1
inactive: [1] | [8] | [9] | [3] | [10]
active: [6] 11.1 µM

O=C(O)/C=C/c1ccccc1
active: [6] 121 µM
inactive: [1] | [2] | [3] | [4] | [5] | [7]

CCCCC/C=C\C/C=C\CCCCCCCC(=O)O
active: [1] 28.9 µM | [3] 11.9 µM
inactive: [2] | [5]

CCCCCCCCCC[N+](C)(CCCCCCCCCC)CCC[Si](OC)(OC)OC
inactive: [1] | [2] | [3] | [12] | [5] | [6] | [7]

CC(C)=CCl
inactive: [1] | [2] | [10] | [12] | [5]

CCCC1CCCC(=O)O1 (stereo not drawn)
inactive: [1] | [2] | [5] | [6] | [7]
active: [3] 23.4 µM

CCC1COC(=O)O1 (stereo not drawn)
inactive: [1] | [2] | [3] | [4] | [11] | [5]
active: [6] 70.1 µM

CCCCCCCCCCCCCCCCCCOS(=O)(=O)O
active: [1] 27.4 µM | [2] 112 µM | [3] 8.35 µM | [6] 34.3 µM
inactive: [4] | [7]

O=C1CCCCC1C1CCCCC1 (stereo not drawn)
active: [4] 41.2 µM
not listed: [2] | [7] | [12]
inactive: all other assays above

Clc1cccnc1
inactive: [1] | [8] | [9] | [10] | [12] | [5] | [7]

Nc1ccc(Cl)c(N)c1
not listed: [2] | [8] | [12]
inactive: all other assays above

O=C(C=Cc1ccccc1)OCCc1ccccc1
active: [3] 3.05 µM
not listed: [2] | [8] | [9] | [10]
inactive: all other assays above

O=C(O[C@@H]1Cc2c(O)cc(O)cc2O[C@@H]1c1cc(O)c(O)c(O)c1)c1cc(O)c(O)c(O)c1
inactive: [1] | [3] | [4] | [10] | [5] | [6]

CC(=O)OC/C=C(/C)CCC=C(C)C
inactive: [1] | [9] | [3] | [4] | [11] | [5] | [6]

CCCCCCCCCCCCc1ccc(O)cc1
active: [4] 3 µM | [6] 3.36 µM
inactive: [1] | [3] | [10] | [5] | [7]

CO[Si](CCCS)(OC)OC
inactive: [1] | [3] | [4] | [11] | [5] | [6] | [7]

CCC(C)c1ccccc1 (stereo not drawn)
inactive: [1] | [3] | [4] | [10] | [11] | [6]

O=C(Nc1ccccc1)c1cc(Cl)ccc1O
active: [3] 13 µM
not listed: [2] | [8] | [11] | [12]
inactive: all other assays above

CC(C)=CCCC(C)=CC#N
inactive: [1] | [8] | [3] | [4] | [5] | [6]
